Pf Dd2 growth – blocks in vitro growth of P. falciparum Dd2; AID 1347417; Potency, µM (top dose mostly 28.9 µM), for inactives: top-dose activity, negative = inhibition, hits mostly inhibitors; actives 4.3% (n = 120,000); P. falciparum Dd2 growth, SYBR Green, 72 h; active means well fitted inhibition curve with a large enough effect;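 further: plate controls were DMSO vehicle for no effect and reference drug for full effect; nearly all actives have a fitted effect of over 65% in size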
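Infected erythrocytes (Dd2, 0.3% parasitemia, 2.5% hematocrit final) are added to compound in RPMI-1640/Albumax II medium, grown 72 h at 37C in low oxygen, then lysed with saponin/Triton-X containing SYBR Green and read by fluorescence.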
Active calls of the source: *; [ ] = another dose, or the depositor's remark. This is one part of a sample in which hits are shown more often than they occur. Potency means the concentration at half of the fitted maximal effect.

What do the screens show for `Cc1cccc(CN2CCC3(CC2)Cc2ccccc2CNC3=O)n1`?
Pf Dd2 growth: -9%

Results for Cc1nn(-c2ccc(C(C)(C)C)cc2)c(C)c1[C@@H]1C=C[C@@H](NC(=O)CCCC(=O)O)C1 ?
Pf Dd2 growth: inactive

Results for COCCN1C(=O)c2ccccc2C(C(=O)NC(C)C)C12CCCCC2 (stereo unspecified) ?
Pf Dd2 growth: -7%

What do the screens show for `COc1cccc(C(=O)Nc2ccc3c(N4CCOCC4)ncnc3c2)c1`?
Pf Dd2 growth: -17%

Results for CC1=C[C@@H](CC#N)[C@H](C(C)C)C[C@H]1CC(=O)N1CCC(C)CC1 ?
Pf Dd2 growth: -4%[44.1 µM]

Results for O=C(Nc1ccccc1)C1=NO[C@@H]2CN(Cc3cc(F)ccc3F)C[C@H]12 ?
Pf Dd2 growth: -25%[44.1 µM]

What do the screens show for `CN(Cc1ccc(-c2ccccc2)cc1)Cc1ccc(C(F)(F)F)cc1`?
Pf Dd2 growth: 0%

Results for CN(CCN1CCOCC1)C(=O)c1cc(COc2cccc(F)c2)[nH]n1 ?
Pf Dd2 growth: -20%

Results for CCC1CN(C(=O)N2CCC(C(=O)NCCC3=CCCCC3)CC2)c2cc(C)ccc2O1 (stereo unspecified) ?
Pf Dd2 growth: 13µM*

How did COc1ccc(S(=O)(=O)c2cn(Cc3ccccc3)c3cc(F)c(F)cc3c2=O)cc1 do in these assays?
Pf Dd2 growth: -24%

What do the screens show for `COCc1cc(=O)n(CC(=O)Nc2ccc(C)cc2Cl)c(N2CCOCC2)n1`?
Pf Dd2 growth: inactive

What do the screens show for `CCc1cccc(-n2nnnc2N2CCN(C(=O)NC(C)c3ccccc3)CC2)c1` (stereo unspecified)?
Pf Dd2 growth: -14%

What do the screens show for `COc1ccc2[nH]cc(CCNC(=O)C3CCCN(C(C)=O)C3)c2c1` (stereo unspecified)?
Pf Dd2 growth: -9%

How did COc1ccc(OC2CN(C(=O)c3ccc4c(c3)OCO4)C2)cc1 do in these assays?
Pf Dd2 growth: 17%

How did NCCCCC(=O)N1CCOc2c(O)cc(-c3csc4ccccc34)cc2C1 do in these assays?
Pf Dd2 growth: 5µM*

Results for CNC(=O)[C@@H]1C[C@@H](O)CN1C1CCN(C(=O)CCc2nc3ccccc3s2)CC1 ?
Pf Dd2 growth: 10%

Results for Cc1cccc(-c2noc([C@@H]3Cc4nc[nH]c4CN3Cc3ccc(C(=O)O)cc3)n2)c1 ?
Pf Dd2 growth: inactive

What do the screens show for `Oc1ccc(-c2cc3c(cn2)CN(Cc2ccccc2)CCN3)cc1F`?
Pf Dd2 growth: 4µM*

What do the screens show for `Cc1cc(=O)oc2cc(OCC(=O)Nc3ccc(O)c(C(=O)O)c3)ccc12`?
Pf Dd2 growth: 5%

How did COc1ccccc1C(=O)N1CCC(OC2CCN(C)CC2)CC1 do in these assays?
Pf Dd2 growth: -5%

Results for O=C1c2c(nc(CNc3cccc(F)c3)n2Cc2ccccc2)NCCN1CCN1CCOCC1 ?
Pf Dd2 growth: inactive

How did Cc1ccc(C)c(N2CCN(C(=O)c3noc4c3CCCCC4)CC2)c1 do in these assays?
Pf Dd2 growth: inactive

Results for COCCNC(=O)c1cc(-c2ccc(OC)cc2)nc2c1c(C1CCNC1)nn2C (stereo unspecified) ?
Pf Dd2 growth: -28%

How did Clc1ccc(-c2cnc([C@@H]3COCCN3C3CCC3)[nH]2)cc1 do in these assays?
Pf Dd2 growth: inactive

What do the screens show for `CCc1ccc(CN2CCc3nc(N4CCN(c5ccccc5F)CC4)ncc3C2)cc1`?
Pf Dd2 growth: 8.9µM*

How did COc1ccc(-c2nc(S(=O)(=O)c3ccccc3)c(N3CCC(C)CC3)o2)cc1 do in these assays?
Pf Dd2 growth: 31%

Results for CCCOc1ccc(CN2C[C@@H](CO)[C@H](c3ccccn3)C2)cc1 ?
Pf Dd2 growth: 2.8µM*

What do the screens show for `Cc1ccc(Cn2c(=O)n(Cc3ccc(C(=O)NC4CCN(Cc5ccccc5)CC4)cc3)c(=O)c3ccccc32)cc1`?
Pf Dd2 growth: 7%

How did CS(=O)(=O)N(C1CC1)C1CCOC2(CCN(C(=O)c3ccc(F)cc3)CC2)C1 (stereo unspecified) do in these assays?
Pf Dd2 growth: inactive

What do the screens show for `CC(C)CN1C(=O)c2ccccc2C(C(=O)Nc2ccccn2)C12CCCC2` (stereo unspecified)?
Pf Dd2 growth: 14µM*

What do the screens show for `CN(C)c1ccc(C(CNS(=O)(=O)c2ccc(Cl)cc2)N2CCCC2)cc1` (stereo unspecified)?
Pf Dd2 growth: 13µM*

How did Cc1nc2ccccc2c(=O)n1-c1ccc(NC(=O)c2ccc([N+](=O)[O-])cc2)cc1 do in these assays?
Pf Dd2 growth: 15%

How did CCCNC(=O)c1ccc2nc(CCc3ccccc3)oc2c1 do in these assays?
Pf Dd2 growth: 4%

What do the screens show for `COCCCNc1cc(-c2ccccc2OC)nc2c(C)noc12`?
Pf Dd2 growth: 18%[44.1 µM]

How did COCC(=O)N(C1CCOCC1)C1CCN(C(=O)Cc2ccc(C)cc2)CC1 do in these assays?
Pf Dd2 growth: -5%

What do the screens show for `Cc1noc(C)c1CCC(=O)N1C[C@@H](C)[C@@](C)(O)C1`?
Pf Dd2 growth: -4%

How did CCN(Cc1ccccc1)C(=O)CC1CCCN(c2cnn(CC)c(=O)c2)C1 (stereo unspecified) do in these assays?
Pf Dd2 growth: -17%

What do the screens show for `COc1ccc(CNC(=O)[C@@H]2Cc3nc[nH]c3CN2Cc2ccc(Cl)cc2)cc1`?
Pf Dd2 growth: 13µM*

Results for CO[C@H]1[C@H](NC(=O)c2ccccc2)c2ccccc2C12CCNCC2 ?
Pf Dd2 growth: -14%

What do the screens show for `Cn1ccnc1CN1C[C@H]2CN(C(=O)NCc3ccccc3)CCN2C1=O`?
Pf Dd2 growth: 27%[44.1 µM]

Results for CCN1C(=O)Cc2cc(C(=O)NCc3ccc(F)cc3)ccc21 ?
Pf Dd2 growth: inactive

How did CC1(C)[C@H]2CC[C@@H](CNC(=O)c3ccncc3)[C@@H]1C2 do in these assays?
Pf Dd2 growth: -12%[44.1 µM]

How did COc1cccc(Nc2cnc3ccc(N4CCOCC4)nn23)c1 do in these assays?
Pf Dd2 growth: inactive

Results for O=C1CCN(C(=O)c2ccccn2)CCCC(c2nc(-c3ccccc3)no2)CCN1 (stereo unspecified) ?
Pf Dd2 growth: -24%

Results for CN(C)C(=O)N1CCC2(CC1)CC(=O)N(c1ccccc1)c1ccccc1O2 ?
Pf Dd2 growth: -7%

Results for C[S+](=O)([O-])c1cccc(Nc2n[nH]c(C(O)c3ccccc3)n2)c1 (stereo unspecified) ?
Pf Dd2 growth: 3%[44.1 µM]

What do the screens show for `Cc1ccc(-n2c(SCC(=O)Nc3cccc(Cl)c3)nc3n[nH]c(C)c3c2=N)cc1`?
Pf Dd2 growth: 13µM*

How did COCC(=O)NC[C@H]1CCN(C2CCSCC2)C[C@H]1N(C)C do in these assays?
Pf Dd2 growth: inactive

How did COc1ccc(-c2cc(N3CCC(NC(=O)Cc4ccccc4Cl)CC3)n[nH]2)cc1 do in these assays?
Pf Dd2 growth: -9%

Results for COc1ccc(C(=O)Nc2nc3n(n2)C(c2ccc(Cl)cc2)C=C(c2ccccc2)N3)cc1OC (stereo unspecified) ?
Pf Dd2 growth: 7.9µM*

Results for COCC1CN(C(=O)Cn2nc(C(F)(F)F)cc2C)CC12CCNCC2 (stereo unspecified) ?
Pf Dd2 growth: 29%

How did CCc1c(C)sc2c1CCN(Cc1ccc(F)cc1)C2c1ccccc1 (stereo unspecified) do in these assays?
Pf Dd2 growth: 3.2µM*

How did Cc1[nH]cnc1-c1nccn1-c1ccc(NC(=O)CN2CCOCC2)cc1 do in these assays?
Pf Dd2 growth: -12%
